Holding throughout (assay): Euclidean distance of Cell Painting phenotypic profile (signed KS, 77 features) to DMSO centroid (dimensionless distance); 5 or 10 uM (library dependent); higher = stronger phenotypic change vs DMSO (phenoactivity)
Details in all cases: 48 h

For assay [1], the system named is 786-O. The essentials: (§1)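 Library compounds were applied at 10 or 5 uM, depending on the library, with 0.1% DMSO final, for 48 h to five cancer lines and a healthy fibroblast line. After staining, cells were imaged confocally at 20X across 9 fields per well, and Harmony extracted 77 features, each scored as a signed Kolmogorov-Smirnov statistic against vehicle wells on the same plate. Phenoactivity is the Euclidean distance between each profile and the median vehicle profile, with profiles first plate-position corrected, correlation-weighted and averaged over replicates at the top dose.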

In assay [2] the test system is A549. The gist of the method: as §1
The test system of assay [3] is DU145. The gist of the method:
as §1

In assay [4] the test system is FB. The gist of the method: as §1
Assay [5] deals with HEPG2. The gist of the method:
as §1

Assay [6] has as its system OVCAR4. The essentials: as §1

Structures are written as SMILES. Structures can show the parent of a compound that is named as a salt.

`CCn1cc(C(=O)O)c(=O)c2cc(F)c(N3CCN(C)CC3)cc21` [Pefloxacin Mesylate Dihydrate]: the Euclidean distance amounted to 1.52 in assay [1]; 1.04 in assay [2]; 0.855 in assay [3]; 0.707 in assay [4]; 0.635 in assay [5]; 1.07 in assay [6].

On to `O=C1NCC2(CCN(CCc3ccccc3)CC2)O1` [Fenspiride HCl], for which the Euclidean distance stood at 0.914 in assay [1]; 1.2 in assay [2]; 1.2 in assay [3]; 1.2 in assay [4]; 1.08 in assay [5]; 1.26 in assay [6].

On to `O=C(O)c1cc(O)c2c(c1)[C@@H]([C@H]1c3cc(C(=O)O)cc(O)c3C(=O)c3c(O[C@@H]4O[C@H](CO)[C@@H](O)[C@H](O)[C@H]4O)cccc31)c1cccc(O[C@@H]3O[C@H](CO)[C@@H](O)[C@H](O)[C@H]3O)c1C2=O` [Sennoside B], for which the Euclidean distance was 1.31 in assay [1]; 0.866 in assay [2]; 0.808 in assay [3]; 0.988 in assay [4]; 0.382 in assay [5]; 0.952 in assay [6].

As for `CC[C@H](C)C(=O)O[C@H]1C[C@H](O)C=C2C=C[C@H](C)[C@H](CC[C@@H](O)C[C@@H](O)CC(=O)O)[C@H]21` [Pravastatin sodium], the Euclidean distance amounted to 0.813 in assay [1]; 0.763 in assay [2]; 0.709 in assay [3]; 0.425 in assay [4]; 0.254 in assay [5]; 0.778 in assay [6].

On to `N[C@@H]1c2cccnc2[C@H](OC(=O)N2CCC(n3c(=O)[nH]c4ncccc43)CC2)CC[C@H]1c1cccc(F)c1F`, for which the Euclidean distance is 1.04 in assay [1]; 0.68 in assay [2]; 0.986 in assay [3]; 1.29 in assay [4]; 0.768 in assay [5]; 1.31 in assay [6].

`CC[N+](CC)(CC)CC` [Tetraethylammonium bromide]: the Euclidean distance in assay [1] came to 1.58; in assay [2], 0.816; in assay [3], 0.857; in assay [4], 0.968; in assay [5], 1.11; in assay [6], 0.715.

In the case of `O=C1c2c(O)ccc(O)c2C(=O)c2c(NCCNCCO)ccc(NCCNCCO)c21` [Mitoxantrone HCl], the Euclidean distance in assay [1] turned out to be 4.89; in assay [2], 4.24; in assay [3], 3.24; in assay [4], 4.31; in assay [5] it was 4.05; in assay [6] it was 6.27.

For `CCOC(=O)C1=C(N)Oc2ccc(Br)cc2C1C(C#N)C(=O)OCC` (stereo not drawn), the Euclidean distance was 0.871 in assay [1]; 1.18 in assay [2]; 1.12 in assay [3]; 1.03 in assay [4]; 1.03 in assay [5]; 0.791 in assay [6].

On to `CN1C(=O)CC(c2ccccc2)C1=O` (stereo not drawn) [Phensuximide], for which the Euclidean distance in assay [1] stood at 0.788; in assay [2] it was 1.12; in assay [3], 1.01; in assay [4], 0.827; in assay [5], 0.849; in assay [6] it was 0.954.

Regarding `COc1cc2c(Nc3ccc(NC(=O)c4ccccc4)cc3)ncnc2cc1OCCCN1CCOCC1`, the Euclidean distance in assay [1] is 2.71; in assay [2], 3.81; in assay [3], 3.11; in assay [4], 2.7; in assay [5] it was 1.92; in assay [6] it was 3.02.

Turning to `Oc1ccc([C@H]2COc3cc(O)ccc3C2)cc1` (racemic), the Euclidean distance in assay [1] came to 1.39; in assay [2], 0.796; in assay [3], 1.27; in assay [4], 0.952; in assay [5], 0.464; in assay [6] it was 0.928.

For `COc1cc(CNC(=O)CCCCC=CC(C)C)ccc1O` [Capsaicin(Vanilloid)], the Euclidean distance in assay [1] came to 1.06; in assay [2] it was 1.47; in assay [3], 1.35; in assay [4], 0.876; in assay [5], 0.778; in assay [6], 1.44.

As for `FCOC(C(F)(F)F)C(F)(F)F` [Sevoflurane], the Euclidean distance is 1.15 in assay [1]; 0.865 in assay [2]; 0.847 in assay [3]; 0.867 in assay [4]; 0.827 in assay [5]; 1.51 in assay [6].

With `O=C(NC(NC(=S)Nc1ccc(F)c([N+](=O)[O-])c1)C(Cl)(Cl)Cl)C(c1ccccc1)c1ccccc1` (stereo not drawn), the Euclidean distance was 1.02 in assay [1]; 2.27 in assay [2]; 1.38 in assay [3]; 1.49 in assay [4]; 1.56 in assay [5]; 1.25 in assay [6].

Consider `Nc1nc(CC(=O)Nc2ccc(CCNC[C@H](O)c3ccccc3)cc2)cs1` [Mirabegron], for which the Euclidean distance in assay [1] came out at 0.989; in assay [2], 1.17; in assay [3] it was 1.1; in assay [4] it was 1.21; in assay [5], 0.802; in assay [6], 1.68.

Consider `NC(=O)C(c1ccccc1)(c1ccccc1)[C@@H]1CCN(CCc2ccc3c(c2)CCO3)C1` [Darifenacin HBr], for which the Euclidean distance in assay [1] was found to be 1.59; in assay [2] it was 0.89; in assay [3], 0.786; in assay [4], 1.4; in assay [5], 1.11; in assay [6] it was 1.04.

For the compound `Cc1ccc(NCCCc2ccccc2)c(N)c1`, the Euclidean distance in assay [1] came to 0.637; in assay [2], 0.572; in assay [3], 0.826; in assay [4], 0.816; in assay [5], 0.57; in assay [6], 0.53.

For `Cn1c(=O)c2[nH]cnc2n(C)c1=O` [Aminophylline], the Euclidean distance in assay [1] is 1.11; in assay [2], 1.06; in assay [3] it was 0.75; in assay [4] it was 0.798; in assay [5], 0.585; in assay [6] it was 0.841.

For the compound `C/C(=C\C(=O)OCCCCCCCCC(=O)O)C[C@@H]1OC[C@H](C[C@@H]2O[C@H]2[C@@H](C)[C@H](C)O)[C@@H](O)[C@H]1O` [Mupirocin calcium], the Euclidean distance is 1.28 in assay [1]; 0.948 in assay [2]; 1.83 in assay [3]; 0.82 in assay [4]; 0.518 in assay [5]; 1.26 in assay [6].

As to `O=C(NOCC1CC1)c1ccc(F)c(F)c1Nc1ccc(I)cc1Cl`, the Euclidean distance worked out at 2.48 in assay [1]; 3.7 in assay [2]; 2.78 in assay [3]; 2.12 in assay [4]; 2.22 in assay [5]; 2.06 in assay [6].

`C=C1/C(=C\C=C2/CCC[C@]3(C)[C@@H]([C@H](C)/C=C/[C@H](C)C(C)C)CC[C@@H]23)C[C@@H](O)C[C@@H]1O` [Doxercalciferol]: the Euclidean distance in assay [1] worked out at 2.73; in assay [2] it was 1.49; in assay [3] it was 6.05; in assay [4], 1.9; in assay [5], 2.03; in assay [6], 1.73.

On to `CO/N=C(\C(=O)N[C@@H]1C(=O)N2C(C(=O)O)=C(CSc3nc(C)c(CC(=O)O)s3)CS[C@H]12)c1csc(N)n1` [Cefodizime Sodium], for which the Euclidean distance in assay [1] was determined as 0.755; in assay [2], 1.08; in assay [3], 1.48; in assay [4], 0.804; in assay [5] it was 0.792; in assay [6], 0.754.

On to `O=C1NC(=O)/C(=C/c2ccc(-c3ccc(F)cc3O)o2)S1`, for which the Euclidean distance in assay [1] stood at 1.18; in assay [2], 0.855; in assay [3] it was 1.25; in assay [4] it was 1.02; in assay [5], 0.814; in assay [6], 0.97.

The values above are taken from the supplement of paper PMC10127200.
